TrxR1 substrate: is turned over as a substrate by rat TrxR1. purified TrxR1 substrate turnover, NADPH consumption readout. O89049. actives 0.01% (n = 390,000). AID 588456. Potency, µM (titrated, usually from 114 µM); also: nearly all actives have a fitted effect of over 50% in size
Target sequence (O89049 whole entry, looked up): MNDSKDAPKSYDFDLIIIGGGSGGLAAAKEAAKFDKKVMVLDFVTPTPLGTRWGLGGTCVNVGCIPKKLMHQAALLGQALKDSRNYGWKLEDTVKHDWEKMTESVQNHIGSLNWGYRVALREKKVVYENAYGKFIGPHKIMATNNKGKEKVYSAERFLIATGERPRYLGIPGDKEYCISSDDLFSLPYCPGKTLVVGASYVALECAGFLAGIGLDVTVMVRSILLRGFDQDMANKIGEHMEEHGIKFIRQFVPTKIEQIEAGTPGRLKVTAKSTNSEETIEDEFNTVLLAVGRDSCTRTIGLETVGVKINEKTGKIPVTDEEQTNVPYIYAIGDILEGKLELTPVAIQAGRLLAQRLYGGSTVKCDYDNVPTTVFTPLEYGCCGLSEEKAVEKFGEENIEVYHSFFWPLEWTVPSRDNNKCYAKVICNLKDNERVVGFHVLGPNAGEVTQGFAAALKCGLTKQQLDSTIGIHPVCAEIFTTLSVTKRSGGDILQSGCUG
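Rat TrxR1, dispensed at 90 nM, was prereduced with 400 uM NADPH (final) for 5 min at ~22 deg C, then incubated with compound 15 min before 400 uM selenite. A first-read NADPH fluorescence drop versus no-compound background flagged substrates.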
rTrxR1 inhibitor: blocks rat thioredoxin reductase 1; recombinant rTrxR1, NADPH fluorescence consumption, selenite substrate; actives 1% (n = 390,000); O89049; Potency, µM (series often up to 114 µM), usual class: inhibitors; AID 588453; also: nearly all actives have a fitted effect of over 65% in size
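Rat TrxR1 (90 nM in the dispensed reagent) was pre-reduced with 400 uM NADPH for 5 min at room temperature, then incubated with compound for 15 min. After 400 uM selenite was added, NADPH fluorescence (Ex 340/Em 450 nm) was followed for 8 min.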
A549 viability: A549 cytotoxicity, counter-screen for Nrf2 inhibitors; A549 ARE-Fluc cells, CellTiter-Fluor viability, 18-24 h; Potency, µM (series often up to 46 µM), hits mostly inhibitors; actives 0.16% (n = 390,000); AID 504648
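A549 ARE_Fluc cells in 5% FBS OPTI-MEM were exposed to compounds in concentration-response for 18-24 h at 37 deg C. Viability was read by CellTiter-Fluor fluorescence (Ex 405/Em 525) after 30 min, before the luciferase read.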
Mito fusion act: inhibitors of mitochondrial division or activators of mitochondrial fusion. S. cerevisiae fusion-defective mutant growth rescue, CellTiterGlo 48 h. Potency, µM (series often up to 46.1 µM), most hits filed as activators. actives 0.23% (n = 320,000); also: nearly all actives have a fitted effect of over 45% in size
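S. cerevisiae fusion-defective temperature-sensitive mutants (e.g. fzo1-1, mgm1-5) grown 48 h at 37C in YPEG (ethanol/glycerol non-fermentable) medium with 23 nl compound per well; growth rescue read as CellTiterGlo luminescence.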
IDH1 R132H inh: blocks human mutant IDH1 R132H enzyme; AID 602179; O75874; IDH1-R132H enzyme, NADPH consumption, diaphorase/resazurin fluorescence; Potency, µM (titrated, usually from 76.6 µM), hits mostly inhibitors; actives 0.093% (n = 390,000); also: nearly all actives have a fitted effect of over 65% in size
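IDH1-R132H (0.5 ug/mL) preincubated 30 min with compound, then NADPH (0.016 mM) and alpha-KG (2 mM) added; 80 min at RT, pH 7.5. Remaining NADPH coupled via diaphorase/resazurin to fluorescence (540/590 nm); concentration-response curves normalized to no-enzyme control.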
Nrf2 block: blocks Nrf2 signaling; A549 ARE-Fluc reporter, luciferase luminescence, 18-24 h; AID 504444; actives 2.1% (n = 360,000); Potency, µM (titrated, usually from 46 µM), most hits filed as inhibitors; also: nearly all actives have a fitted effect of over 60% in size
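Cells were seeded and rested 2 h, then exposed to compounds for 18-24 h. CellTiter-Fluor was read first as a viability measure. BugLite was added 15 min before the final luminescent read of ARE-luciferase activity in A549 cells.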
Numbers stand for hits; n = inactive; u = inconclusive; x = not tested or not shown; ! = not confirmed by another sample; [ ] = dose if it differs, or a comment. Compounds with a hit are over-represented: about 3.1% of the library has one in this group of screens. Calls follow the shape of the dose curve; as a rule, active = well fitted curve in the direction sought with a large enough effect; inconclusive = small, poorly fitted or top-dose-only effect, or another doubt; inactive = no such curve, though single readings can be large; an effect the other way counts as inactive or inconclusive.

SMILES | TrxR1 substrate | rTrxR1 inhibitor | A549 viability | Mito fusion act | IDH1 R132H inh | Nrf2 block
COc1ccc(OC)c(Nc2nc(NCCC(C)C)nc(N)c2[N+](=O)[O-])c1 | n | n | n | n | n | u
O=C(NCCN1CCOCC1)c1ccc(S(=O)(=O)Nc2ccccc2)cc1 | n | n | n | x | n | n
COc1ccc(Cc2nc(-c3ccc(-n4cccc4)cc3)no2)cc1 | n | n | n | n | n | u
N#CC(C#N)=C(Nc1ccc(F)cc1)SCc1cccc(F)c1 | n | n | u | n | n | 4.6µM
CC(C)=CCC/C(C)=C/CNC(=O)C[C@H]1C[C@H](C(=O)N(C(C)C)C(C)C)[C@@]2(C)c3[nH]c4cc(-c5ccco5)ccc4c3CCN2C1=O | n | n | u | x | n | 23µM
N#Cc1nc(Nc2cccc([N+](=O)[O-])c2)nc(NC2CCCC2)n1 | x | x | n | x | x | n
Cn1c(=O)cc(OCCCC(=O)NCc2ccccn2)c2ccccc21 | n | n | x | n | n | n
C[C@H]1CN([C@@H](C)CO)C(=O)c2cccc(NC(=O)Nc3ccc(C(F)(F)F)cc3)c2O[C@@H]1CN(C)C(=O)Nc1ccc(F)cc1 | n | n | u | x | n | 16µM
O=C(Nc1ccc(-n2cc(Br)cn2)cc1)c1ccncc1 | n | n | n | n | n | 26µM
CCOc1ccccc1N=C1SC(CC(=O)Nc2ccc(OC)cc2OC)C(=O)N1CCC1=CCCCC1 (stereo not drawn) | n | n | n | n | n | n
O=C1c2ccccc2C(=O)N1Cc1ccncc1 | x | x | n | x | x | n
Cc1ccc(Cn2c(=S)[nH]c3ccc(N4CCOCC4)cc3c2=O)o1 | n | 4.5µM | x | n | n | n
CCN1CCN(c2cc(C)c3cc(NC(=O)c4ccc(OC)c(OC)c4)ccc3n2)CC1 | n[2.29 µM] | n | 16µM! | n | n | 16µM!
CCN1C(C(=O)c2ccccc2)=C(OC(=O)C(C)C)c2ccccc2S1(=O)=O | n | n | u | x | n | u
Nc1ccc(Cc2ccc(C=O)cc2)cc1 | n | n | x | x | x | x
CCCCc1cc(=O)oc2cc(OS(C)(=O)=O)ccc12 | n | n | n | 15.8µM | n | n
CCOC(=O)c1cc(OC(=O)c2ccc(OC)c(OC)c2)n(-c2ccccc2)n1 | n | u | n | x | n | n
COc1ccc(OCCN2CCN(C(=O)c3ccc(OC)c(OC)c3)CC2)cc1 | n | n | n | n | n | 23µM
CC(=O)N1CCN(C(c2ccccc2)c2ccccc2)CC1 | n | n | x | x | x | x
CSc1ccc(CN(C)Cc2cc(=O)oc3c(C)c(C)ccc23)cc1 | n | n | n | n | n | u
COc1cc(/C=C2\CC/C(=C\c3cc(OC)c(OC)c(OC)c3)C2=O)cc(OC)c1OC | n | n | n | n | n | n
COc1ccc(C2/C=C\CN(CC3CCCCC3)C(Cc3ccccc3)C(=O)N2Cc2ccc(F)cc2)cc1 (stereo not drawn) | n | n | n | x | x | n
N#C/C(=N\Nc1cccc(F)c1)C(=O)C1CC1 | n | n | u | n | u | 21µM
Cc1ccc(C)c(NC(=O)N2CCC(N3CCN(Cc4ccc(F)cc4)C(=O)C3=O)CC2)c1 | n | n | n | x | n | x
Cc1cccc(C)c1-n1ncc(C(=O)NC2CCCC2)c1C1CCN(C(=O)OC(C)(C)C)CC1 | n | n | n | x | n | u
SMILES | TrxR1 substrate | rTrxR1 inhibitor | A549 viability | Mito fusion act | IDH1 R132H inh | Nrf2 block
COc1ccc(Cn2cccc(NC(=O)Nc3cccc(OC)c3)c2=O)cc1 | n | n | u | n | n | 5.17µM
O=C(Nc1ccc(Cl)cc1)c1ccc(CN2CCc3ccccc3C2)cc1 | n | n | n | n | n | u
COc1ccc(N2CCN(C(c3nnnn3C3CCCC3)C(C)C)CC2)cc1 (stereo not drawn) | n | n | n | 13µM | n | n
CCNC(=S)N(CCc1c(C)[nH]c2ccc(C)cc12)Cc1cc(OC)c(OC)c(OC)c1 | n | n | n | n | n | 18.4µM
N#C/C(=C\c1cccc(Br)c1)C(=O)N1CCCCC1 | n | 14.1µM | n | n | n | n
Cc1c(CCC(=O)N2CCC[C@H]2C(=O)O)c(=O)oc2c(C)c3oc4c(c3cc12)CCCC4 | n | n | n | n | n | 6.5µM
Cc1cccc(OCc2nnc(SCC(=O)N3CCN(c4ccccc4)CC3)o2)c1C | n | n | n | n | n | u
Cc1ccc(NC(=O)Cc2c[nH]c3ccccc23)cc1S(=O)(=O)N1CCCCCC1 | n | n | n | n | n | n
Cc1cccc(N2CCN(C(=O)CS(=O)(=O)Cc3nc(-c4ccccc4C)oc3C)CC2C)c1 (stereo not drawn) | n | n | n | x | n | 23µM
CCC(=O)OC1=C(C(C)=O)N(Cc2ccccc2)S(=O)(=O)c2ccccc21 | n | n | n | x | n | n
O=C(O)c1ccc(NC2=C(N3CCOCC3)C(=O)c3ccccc3C2=O)cc1 | n | u | n | n | n | n
O=C(Nc1nnc(Cc2ccc(Cl)cc2)s1)C1CCN(C(=O)c2ccco2)CC1 | n | u | n | x | x | 16µM
C=CCOc1ccc2c(=O)n(C)c3ccccc3c2c1 | n | n | n | x | x | n
COc1ccc(OC)c(CNn2c(-c3cccc(C)c3)nc3ccccc3c2=O)c1 | n | n | n | n | n | 18µM
O=C(CNC(=O)c1ccccc1)OC(C(=O)Nc1ccc2c(c1)OCO2)c1ccccc1 (stereo not drawn) | x | x | n | x | x | n
Nc1c(C(=O)Nc2ccccc2)sc2nc(N3CCOCC3)c3c(c12)CCCC3 | x | x | x | x | n | x
O=S(=O)(c1ccc2ccccc2c1)N1CCOCC1 | n | n | n | n | n | u
CC(=O)c1cccc(NC(=O)c2cc(C)nc3c2c(C)nn3-c2cccc(Cl)c2C)c1 | n | n | n | x | n | u
Cc1nn(CCc2nn[nH]n2)c2nc(-c3ccc(Br)cc3)cc(C(F)(F)F)c12 | n | n | u | n | n | 21µM
CC(=O)Nc1ccc(OCCC[n+]2ccccc2)cc1 | n | n | n | n | n | n
COc1ccc(C(=O)CSc2nnc(-c3ccco3)c(-c3ccco3)n2)cc1 | n | 8.9µM | n | n | n | n
COc1ccc(S(=O)(=O)Nc2cc(SCC(=O)O)c(O)c3ccccc23)cc1 | n | n | n | n | n | n
COc1ccccc1-c1cc(NC(=O)COc2ccc(C)c(C)c2)n(-c2ccccc2)n1 | n | n | n | x | n | x
COc1ccccc1NS(=O)(=O)c1cc(NC(=O)c2cccnc2)ccc1N1CCCCC1 | n | n | n | x | n | 21µM

High-throughput results (PubChem)
